# Whole data set: some 33,000 sequences, median “E-score (-0.5 to 0.5)” near -0.015, cut for the highest 2% near 0.3. This is one part of a sample in which the highest values are shown more often than they occur.
# Molecular target: T1, Abf1 (UniProt P14164)
# T1 sequence: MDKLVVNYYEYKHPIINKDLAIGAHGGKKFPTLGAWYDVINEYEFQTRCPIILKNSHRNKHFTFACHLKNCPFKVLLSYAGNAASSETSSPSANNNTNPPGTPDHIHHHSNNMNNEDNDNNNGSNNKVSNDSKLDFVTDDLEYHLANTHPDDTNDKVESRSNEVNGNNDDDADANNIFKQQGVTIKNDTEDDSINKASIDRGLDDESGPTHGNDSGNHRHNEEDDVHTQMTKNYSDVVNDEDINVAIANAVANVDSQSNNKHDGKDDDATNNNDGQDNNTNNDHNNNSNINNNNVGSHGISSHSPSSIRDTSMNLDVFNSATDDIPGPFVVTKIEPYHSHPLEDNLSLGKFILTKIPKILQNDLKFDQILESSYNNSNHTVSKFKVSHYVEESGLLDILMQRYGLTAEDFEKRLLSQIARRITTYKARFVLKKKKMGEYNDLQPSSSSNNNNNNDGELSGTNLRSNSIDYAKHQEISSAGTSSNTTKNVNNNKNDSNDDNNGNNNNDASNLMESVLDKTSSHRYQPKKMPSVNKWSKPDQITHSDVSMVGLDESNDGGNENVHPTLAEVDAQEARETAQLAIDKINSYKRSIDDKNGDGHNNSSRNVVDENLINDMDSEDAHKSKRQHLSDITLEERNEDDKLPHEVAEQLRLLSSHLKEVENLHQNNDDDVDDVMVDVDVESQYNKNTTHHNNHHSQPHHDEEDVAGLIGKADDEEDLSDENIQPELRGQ
# Experiment: PBM E-score (8-mer binding enrichment) (E-score (-0.5 to 0.5)); higher = stronger / more preferred TF binding
# Details: protein concentration: 200 nM; construct: GST-full length
# Outline: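 Yeast transcription factors carrying a GST tag, as full-length proteins or DNA-binding domains, were produced by PURExpress in vitro transcription/translation. About 100-200 nM protein was applied to universal all-10-mer Agilent arrays, double-stranded by primer extension on fresh or once-stripped slides. Bound protein was detected with fluorescent anti-GST, and scans were normalised with masliner. The Universal PBM Analysis Suite gave each ungapped eight-base word, pooled with its reverse complement, an E-score, a modified Wilcoxon-Mann-Whitney statistic.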
row,Sequence,PBM E-score
1,ACGACATC,0.303
2,ACCACCTA,-0.168
3,AATTTATC,0.314
4,ACGACGGA,0.251
5,CGTACCAA,0.353
6,ATTGCGTG,-0.126
7,TATTATGA,0.0866
8,CCCGCTCG,-0.0943
9,AGTGAAGG,-0.145
10,GCTGGTTA,-0.0104
11,AAAAATCC,-0.0226
12,ATTATCAC,0.434
13,GATATATC,0.332
14,CGCCGCCG,-0.223
15,CCACTGGC,-0.107
16,CAGACAAC,-0.0277
17,TAGGTCAA,0.0576
18,ATCGTAAA,0.234
19,CGTAATAC,0.303
20,ATCATCGA,0.175
21,ACGCGGAT,-0.024
22,ACGGGTGA,0.32
23,GGGATATA,-0.045
24,ATTGATGC,0.0481
25,AGTGTCAC,0.174
26,CTCGTTTC,0.129

row,Sequence,PBM E-score
1,ACGAACGC,0.214
2,ATTCGTCA,0.164
3,ACATACGT,0.033
4,AGAATCCG,-0.0715
5,CTAAGTGC,-0.0207
6,CTAGTGAG,-0.0339
7,ACATTAGA,0.0369
8,GCCATGAA,-0.0667
9,AGGATCAT,0.0179
10,ATCATTTA,0.305
11,TACGGCGA,0.313
12,ATTACGTG,0.176
13,AATTATCC,0.0502
14,GCATCCGA,-0.146
15,CTAATCAC,0.251
16,ACAGTCGC,-0.0877
17,GCACCCTA,-0.149
18,AACGAACA,0.215
19,CCGAACGA,0.251
20,CTATATCA,0.267
21,GCGCTGTA,-0.132
22,ACGATGGC,0.0358
23,CGACGACG,0.177
24,ATTTCGTC,0.229
25,CACGTCTA,0.166
26,ACTCTGTG,-0.0599

row,Sequence,PBM E-score
1,GGAGCCTA,-0.064
2,GGGCGCGA,0.0618
3,GACGCCTC,-0.0456
4,AATCACTG,0.204
5,ATGATAAA,0.406
6,CTCACTCC,-0.0715
7,CCTCCCAG,-0.196
8,ACGTATAT,0.193
9,AGGACGAC,0.12
10,TATCGTCA,0.33
11,GCACGAAC,0.269
12,ATCGTCGC,0.362
13,CTTGGGGC,-0.247
14,TCCGTTAA,0.0849
15,GTTGACGA,0.21
16,CATGTCAA,0.105
17,TCTCGTAA,0.306
18,CGACGGTC,0.173
19,TCAGTCCA,-0.171
20,TCCCGAAA,0.0516
21,GTTGAGAA,0.098
22,ATGAACCC,-0.0465
23,GACGACGA,0.251
24,GTAAAGAA,0.113
25,CGTAATAG,0.112
26,ACGCTAGT,0.043

row,Sequence,PBM E-score
1,AACTATAT,0.205
2,CCCGTACC,0.182
3,CAATACTG,-0.239
4,ACACGACA,0.368
5,AAACCGGT,-0.0782
6,ATACATTC,0.0799
7,AGGCGTTC,-0.191
8,AGCACTGG,-0.168
9,CGATATCG,0.372
10,CACGACCG,-0.0182
11,AAAGTGAG,0.2
12,ACCACTGG,-0.103
13,ATACGATG,0.261
14,AATCTCTC,0.0576
15,CAGTGATA,0.377
16,GCGGCACA,0.112
17,ACGAACCC,0.0128
18,GTATAAAA,0.356
19,GCCGTACA,0.294
20,ATATCGCG,0.382
21,ACAGCTAA,-0.159
22,ACATGATA,0.315
23,GTCCCGAA,0.00205
24,CAATGAAC,-0.0206
25,CGTTATCA,0.205
26,CGGTGACG,0.235

row,Sequence,PBM E-score
1,GAACTTAC,0.0577
2,ACGACCAG,0.301
3,GTCGCGAA,0.188
4,GGACGTGA,0.0158
5,CCGTACAG,0.21
6,ATCCACGA,0.199
7,CTACACGA,0.247
8,CGGACGAG,0.191
9,ATCGTACA,0.34
10,TATCATGA,0.306
11,CGATAACA,0.106
12,AAAATCCC,-0.0966
13,AGTCGTCC,0.142
14,TCAAACAA,-0.127
15,AAGATCCT,0.0788
16,AAGATATA,0.162
17,GGTCGTAC,0.212
18,ACGAAAGC,0.356
19,ACATGATC,0.292
20,GCAATTCA,-0.0514
21,AAGACGAG,-0.0454
22,CCGTATGC,0.0398
23,ACTTAGGC,-0.111
24,CAACCTAG,-0.0549
25,CATGCTAA,0.0181
26,ATCGCGAG,0.138

row,Sequence,PBM E-score
1,ACTGACGG,-0.0335
2,ATATCACC,0.438
3,GACGGCGA,0.0475
4,AATGATGC,0.196
5,CTGATGAA,0.0318
6,AATGATAT,0.436
7,GTAGTGAA,0.0467
8,TTAGCCAA,-0.00286
9,ATACGGCC,0.208
10,CATATCAC,0.389
11,GATAGGAC,-0.123
12,ATCTACGC,0.0634
13,ATTGTCAA,-0.0577
14,AACGCTGT,0.00818
15,GATCGCGA,0.315
16,ACGTGATC,0.261
17,AAGGGATA,0.0355
18,CTAGTGAA,-0.202
19,GTGACCAC,0.175
20,GAACAGCC,-0.195
21,GATGATCA,0.329
22,AGGCTTAT,-0.0827
23,AGTGGTTA,0.0354
24,GATCATGA,0.227
25,ACGGCTAC,0.0914
26,ATTTTTGC,0.113

row,Sequence,PBM E-score
1,CAATACGA,0.281
2,AAGTCACT,0.304
3,GTAATAAA,0.313
4,CTCACGTA,-0.0341
5,CCGCCGTA,0.0615
6,AACCAGAA,0.0884
7,AACTGAGA,0.0232
8,ATGTAGAC,-0.0712
9,GAGCACTA,0.0823
10,CGGCCCAC,-0.208
11,CATCACGA,0.0436
12,AATCACGA,0.309
13,AAGTGATA,0.39
14,CACGAAAG,0.272
15,ACGTATAG,0.186
16,CGAGTGAG,-0.011
17,CGTACAAA,0.408
18,AGATACGG,0.129
19,CTATAATA,-0.0104
20,AGGTCACC,0.282
